Measurements: PubChem BioAssay (NCATS)
A number with no mark means an inactive call. Results filed as inconclusive are left out. Entries that show only a call come without a potency. The source made the active and inactive calls. Unless noted, calls follow the shape of the dose curve; as a rule, active = well fitted curve in the direction sought with a large enough effect; inconclusive = small, poorly fitted or top-dose-only effect, or another doubt; inactive = no such curve, though single readings can be large; an effect the other way counts as inactive or inconclusive.

Key:
[1] = target: Rap guanine nucleotide exchange factor 3 (Homo sapiens) (UniProt O95398); test: Confirmatory qHTS for antagonist of cAMP-regulated guanine nucleotide exchange factor 3 (EPAC1) (AID 1645880); details: EPAC1 Rap1B-BODIPY-GDP exchange, fluorescence; activity, negative = inhibition: at 115 µM (top of the series); also: nearly all actives have a fitted effect of over 55% in size; also: potency is read from the fitted curve at half-maximal effect
Summary of the method: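 Released BODIPY-GDP fluoresces less than Rap1-bound BODIPY-GDP; the signal is followed at 480/540 nm at 5-min intervals over 30 min, after 5 min at room temperature. Reactions contain 100 nM EPAC1, 250 nM RAP1B-BODIPY-GDP and 50 uM GDP; results are normalized to ATA and DMSO.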

[2] = target: Rap guanine nucleotide exchange factor 3 (Homo sapiens) (UniProt O95398); test: Confirmatory qHTS for agonist of cAMP-regulated guanine nucleotide exchange factor 3 (EPAC1) (AID 1645881); also: nearly all actives have a fitted effect of over 75% in size; also: potency is read from the fitted curve at half-maximal effect;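 as to activation: EPAC1 catalysed release of BODIPY-GDP from Rap1B seen as fluorescence loss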
[3] = target: Rap guanine nucleotide exchange factor 4 (Homo sapiens) (UniProt Q8WZA2); test: Confirmatory qHTS for agonist of cAMP-regulated guanine nucleotide exchange factor 4 (EPAC2) (AID 1645884);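 also: nucleotide exchange releases bodipy-GDP from Rap1 and this lowers its fluorescence; nearly all actives have a fitted effect of over 65% in size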; also: potency is read from the fitted curve at half-maximal effect
[4] = target: Rap guanine nucleotide exchange factor 3 (Homo sapiens) (UniProt O95398); test: Counterscreen qHTS for antagonist of cAMP-regulated guanine nucleotide exchange factor 3 (EPAC1) (AID 1645888)
Summary of the method: (§1)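 Measured: fluorescence of BODIPY-GDP bound to Rap1B, which falls as exchange proceeds. Conditions include 50 uM competing GDP, 5 and 30 min reads, and a later cAMP challenge for antagonist detection.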

[5] = target: Rap guanine nucleotide exchange factor 3 (Homo sapiens) (UniProt O95398); test: Counterscreen qHTS for agonist of cAMP-regulated guanine nucleotide exchange factor 3 (EPAC1) (AID 1645889); also: nearly all actives have a fitted effect of over 40% in size; also: potency is read from the fitted curve at half-maximal effect
Summary of the method: as §1

[6] = AP1 Signaling Pathway (AID 357; active = well fitted curve in either direction with a large enough effect, not every such curve was filed as active;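 also: ME-180 reporter cells stimulated with EGF at its EC50 level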); details: ME-180 (cervical carcinoma) AP-1-bla reporter, EGF-induced, beta-lactamase ratio, 5 h; at 7.69 µM (top of the series) unless noted
Summary of the method: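 Modulation of EGF-driven AP-1 transcription was assessed with a beta-lactamase reporter in ME-180 cells. Compound and EC50 EGF were co-incubated 5 hours at 37 °C before 2.5-hour CCF4 loading at room temperature and dual-emission reading.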

[7] = NFAT Signaling Pathway (AID 444; active = well fitted curve in either direction with a large enough effect, not every such curve was filed as active;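 also: carbachol stimulus at about its EC50 of 1 µM final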); details: Jurkat NFAT-bla M1, carbachol, beta-lactamase ratio, 5 h; at 7.69 µM (top of the series) unless noted
Summary of the method: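 Jurkat cells carrying an NFAT-driven β-lactamase reporter and co-transfected muscarinic M1 receptor were treated with compound plus carbachol (1 uM final, an EC50 level) for 5 h at 37 °C. CCF4 loading followed for 1 h at RT; 460/530 nm ratio gave %activity.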

[8] = Stat Signaling Pathway (AID 446; active = well fitted curve in either direction with a large enough effect, not every such curve was filed as active;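 also: ME-180 cervical cancer cells given 40 pM IL-6 alongside compound; SIE-controlled beta-lactamase reporter measured as 460/530 nm FRET emission ratio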)
Summary of the method: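 Normalization used AC90 stimulation (300 pM IL-6) and AC90 inhibition (125 nM pan-JAK inhibitor at 40 pM IL-6). The underlying signal is SIE-driven beta-lactamase in ME-180 cells after 5 h IL-6 exposure with compound.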

[9] = target: Glucocorticoid receptor (Homo sapiens) (UniProt P04150); test: GR-GFP Redistribution (AID 450;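 active = compounds whose dose series gives a full or clear partial fitted curve of increased nuclear translocation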; also: potency is read from the fitted curve at half-maximal effect); details: U2OS GR-GFP nuclear translocation, laser cytometry, 2 h
[10] = target: Tumor susceptibility gene 101 protein (Homo sapiens) (UniProt Q99816); test: qHTS Assay for Iinhibitors of HIV-1 Budding by Blocking the Interaction of PTAP/TSG101: Hit Validation (AID 651600); also: potency is read from the fitted curve at half-maximal effect; nearly all actives have a fitted effect of over 70% in size
Summary of the method: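 Displacement of a FITC-labeled PTAP-motif peptide (50 nM) from the Tsg101 binding domain (10 uM) was monitored by fluorescence polarization after a 20 min room-temperature incubation.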

Rap guanine nucleotide exchange factor 3 (Homo sapiens), sequence (O95398 whole entry, looked up): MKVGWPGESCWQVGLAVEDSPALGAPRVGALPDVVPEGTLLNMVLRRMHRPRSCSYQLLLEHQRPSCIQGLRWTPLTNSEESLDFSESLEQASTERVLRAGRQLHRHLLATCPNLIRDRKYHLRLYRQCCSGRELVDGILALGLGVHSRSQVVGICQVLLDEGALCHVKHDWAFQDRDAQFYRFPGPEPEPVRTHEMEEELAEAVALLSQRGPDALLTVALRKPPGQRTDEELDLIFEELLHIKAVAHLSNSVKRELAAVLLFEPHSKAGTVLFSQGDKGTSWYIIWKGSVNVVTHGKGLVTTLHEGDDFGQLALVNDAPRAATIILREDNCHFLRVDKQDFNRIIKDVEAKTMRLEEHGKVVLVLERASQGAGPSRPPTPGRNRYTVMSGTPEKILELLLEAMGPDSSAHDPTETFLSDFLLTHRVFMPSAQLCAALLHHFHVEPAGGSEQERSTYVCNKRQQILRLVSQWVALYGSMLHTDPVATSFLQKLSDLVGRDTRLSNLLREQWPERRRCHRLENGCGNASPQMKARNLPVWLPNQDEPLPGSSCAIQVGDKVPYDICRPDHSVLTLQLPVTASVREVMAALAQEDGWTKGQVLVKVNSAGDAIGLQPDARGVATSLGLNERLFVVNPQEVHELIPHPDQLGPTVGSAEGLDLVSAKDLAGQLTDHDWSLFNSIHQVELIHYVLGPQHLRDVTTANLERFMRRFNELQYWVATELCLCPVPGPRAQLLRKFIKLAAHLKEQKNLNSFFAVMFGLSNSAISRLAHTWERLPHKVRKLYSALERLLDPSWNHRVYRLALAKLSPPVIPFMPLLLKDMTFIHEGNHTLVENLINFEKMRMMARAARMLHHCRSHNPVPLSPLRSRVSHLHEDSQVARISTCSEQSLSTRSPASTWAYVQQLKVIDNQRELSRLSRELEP
Rap guanine nucleotide exchange factor 4 (Homo sapiens), sequence (Q8WZA2 whole entry, looked up): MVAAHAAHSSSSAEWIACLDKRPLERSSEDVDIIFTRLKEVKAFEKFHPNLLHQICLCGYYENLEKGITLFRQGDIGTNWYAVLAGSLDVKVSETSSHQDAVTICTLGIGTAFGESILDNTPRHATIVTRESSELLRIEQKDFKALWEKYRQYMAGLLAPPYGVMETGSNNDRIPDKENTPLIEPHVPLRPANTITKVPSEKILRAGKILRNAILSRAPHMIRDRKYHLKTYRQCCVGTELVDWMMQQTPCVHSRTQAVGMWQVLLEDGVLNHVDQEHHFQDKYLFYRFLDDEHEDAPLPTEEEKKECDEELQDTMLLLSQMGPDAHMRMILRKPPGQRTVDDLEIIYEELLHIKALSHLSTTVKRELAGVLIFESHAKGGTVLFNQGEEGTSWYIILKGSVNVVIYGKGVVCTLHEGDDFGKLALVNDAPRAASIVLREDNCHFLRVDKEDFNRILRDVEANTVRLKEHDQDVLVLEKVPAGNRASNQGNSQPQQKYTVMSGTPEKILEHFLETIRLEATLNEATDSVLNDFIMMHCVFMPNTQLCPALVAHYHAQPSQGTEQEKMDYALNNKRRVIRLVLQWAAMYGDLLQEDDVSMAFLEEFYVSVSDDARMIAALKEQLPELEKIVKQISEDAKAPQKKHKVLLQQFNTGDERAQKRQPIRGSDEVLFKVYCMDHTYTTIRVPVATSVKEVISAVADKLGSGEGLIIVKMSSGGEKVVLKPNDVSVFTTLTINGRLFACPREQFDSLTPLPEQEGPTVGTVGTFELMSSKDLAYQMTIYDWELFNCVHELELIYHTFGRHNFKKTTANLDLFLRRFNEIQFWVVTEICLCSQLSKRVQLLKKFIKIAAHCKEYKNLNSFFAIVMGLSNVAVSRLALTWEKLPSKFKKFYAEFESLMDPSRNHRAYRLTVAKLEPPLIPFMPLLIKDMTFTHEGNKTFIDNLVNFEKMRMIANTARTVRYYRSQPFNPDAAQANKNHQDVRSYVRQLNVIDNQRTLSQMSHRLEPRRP
Glucocorticoid receptor (Homo sapiens), sequence (P04150 whole entry, looked up): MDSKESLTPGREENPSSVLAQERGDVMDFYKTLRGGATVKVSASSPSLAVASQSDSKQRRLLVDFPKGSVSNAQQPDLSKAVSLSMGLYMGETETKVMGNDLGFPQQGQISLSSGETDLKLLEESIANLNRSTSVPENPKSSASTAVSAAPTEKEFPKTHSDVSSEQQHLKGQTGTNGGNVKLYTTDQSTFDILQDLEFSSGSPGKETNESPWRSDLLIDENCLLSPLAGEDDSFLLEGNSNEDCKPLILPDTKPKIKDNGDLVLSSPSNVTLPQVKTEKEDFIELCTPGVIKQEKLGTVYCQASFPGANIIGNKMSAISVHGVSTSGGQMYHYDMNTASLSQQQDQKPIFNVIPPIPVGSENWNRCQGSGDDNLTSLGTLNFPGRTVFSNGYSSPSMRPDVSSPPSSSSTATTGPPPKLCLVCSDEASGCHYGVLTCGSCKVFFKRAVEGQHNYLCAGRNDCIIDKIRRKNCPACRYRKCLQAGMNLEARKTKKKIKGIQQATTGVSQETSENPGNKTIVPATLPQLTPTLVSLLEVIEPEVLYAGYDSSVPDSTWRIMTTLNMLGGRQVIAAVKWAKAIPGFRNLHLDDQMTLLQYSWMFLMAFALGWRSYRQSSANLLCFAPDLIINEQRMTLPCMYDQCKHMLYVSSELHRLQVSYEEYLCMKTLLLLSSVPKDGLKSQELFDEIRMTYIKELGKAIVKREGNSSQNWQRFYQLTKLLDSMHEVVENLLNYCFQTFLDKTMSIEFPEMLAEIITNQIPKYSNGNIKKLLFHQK
Tumor susceptibility gene 101 protein (Homo sapiens), sequence (Q99816 whole entry, looked up, the tested form may be a part): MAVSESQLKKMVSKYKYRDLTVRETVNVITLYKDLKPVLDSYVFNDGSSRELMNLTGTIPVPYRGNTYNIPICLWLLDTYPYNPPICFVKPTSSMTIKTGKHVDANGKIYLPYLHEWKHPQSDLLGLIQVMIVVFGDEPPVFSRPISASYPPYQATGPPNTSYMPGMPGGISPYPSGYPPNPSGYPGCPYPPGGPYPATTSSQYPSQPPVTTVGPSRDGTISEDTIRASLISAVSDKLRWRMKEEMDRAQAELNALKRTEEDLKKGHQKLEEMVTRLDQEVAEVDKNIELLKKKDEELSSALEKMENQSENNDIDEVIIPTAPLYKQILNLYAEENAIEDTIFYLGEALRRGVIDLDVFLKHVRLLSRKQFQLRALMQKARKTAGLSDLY

With `COc1c(S(=O)(=O)N2CCCC2)ccc(Cl)c1Cl` the Potency [1] was “inactive”, the Potency [2] was “inactive” and the activation [3] was 4.79% [at 17.1 µM, percent relative to cAMP agonist control]. The activity change, negative = inhibition [4] was -12% [at 30.8 µM] and the activation [5] was 23.7% [at 30.8 µM].

In the case of `CNC(=O)c1ccc2snnc2c1`, the Potency [1] is reported as “inactive”, the Potency [2] is reported as “inactive” and the Potency [3] is reported as “inactive”. The Potency [4] was “inactive” and the Potency [5] was “inactive”.

For `CCN(CC)CCN(C(=O)c1cc2ccccc2cc1OC)c1nc2ccc(F)cc2s1`, the Potency [1] was “inactive”, the Potency [2] was “inactive” and the Potency [3] was “inactive”. The Potency [4] was “inactive” and the Potency [5] was “inactive”.

In the case of `COc1ccc(OC)c(NC(=O)C2(C)CCN2Cc2ccsc2)c1` (stereo not drawn), the Potency [1] is reported as “inactive”, the Potency [2] is reported as “inactive” and the Potency [3] is reported as “inactive”. For the same molecule, the Potency [4] was “inactive” and the Potency [5] was “inactive”.

With `COCCn1c(SCc2ccccc2F)nc2ccccc2c1=O` the Potency [1] was “inactive”, the Potency [2] was “inactive” and the activation [3] was 4.59% [at 17.1 µM, percent relative to cAMP agonist control]. The activity change, negative = inhibition [4] was -6.24% [at 30.8 µM] and the activation [5] was 12.3% [at 30.8 µM].

In the case of `CCC(=O)N1N=C(c2ccc(Cl)cc2)CC1c1ccco1` (stereo not drawn), the Potency [1] is reported as “inactive”, the Potency [2] is reported as “inactive” and the Potency [3] is reported as “inactive”. The Potency [4] was “inactive” and the Potency [5] was “inactive”.

In the case of `O=C1c2cccc3c(N4CCCCC4)ccc(c23)C(=O)N1c1cccc(O)c1`, the Potency [1] is reported as “inactive”, the Potency [2] is reported as 100 µM (active) and the Potency [3] is reported as 112 µM (active). For the same molecule, the Potency [4] was “inactive” and the Potency [5] was 50.1 µM (active).

In the case of `COc1ccccc1C1CC(=O)Oc2cc(C)cc(C)c21` (stereo not drawn), the Potency [1] is reported as “inactive”, the Potency [2] is reported as “inactive” and the activation [3] is reported as 3.14% [at 17.1 µM, percent relative to cAMP agonist control]. The activity change, negative = inhibition [4] was -8.23% [at 30.8 µM] and the activation [5] was 7.71% [at 30.8 µM].

In the case of `O=C(N/N=C/c1cc(Cl)c(O)c(Cl)c1)c1cc2c(ccc3ccccc32)o1`, the Potency [1] is reported as 60.1 µM (active), the Potency [2] is reported as “inactive” and the Potency [3] is reported as “inactive”. For the same molecule, the Potency [4] was “inactive” and the Potency [5] was “inactive”.

For `O=[N+]([O-])c1ccc2nc(NS(=O)(=O)c3ccc(F)cc3)sc2c1`, the Potency [1] was 42.6 µM (active), the Potency [2] was “inactive” and the Potency [3] was “inactive”. For the same molecule, the Potency [4] was “inactive” and the Potency [5] was “inactive”.

In the case of `CCOC(=O)C1=C(C)N=c2s/c(=C\c3ccc(OCC(=O)O)cc3)c(=O)n2C1c1ccc(OC(C)C)cc1` (stereo not drawn), the Potency [1] is reported as 75.7 µM (active), the Potency [2] is reported as “inactive” and the Potency [3] is reported as “inactive”. The Potency [4] was “inactive” and the Potency [5] was “inactive”.

In the case of `CC(Oc1ccc(Cl)cc1Cl)c1ccn[nH]1` (stereo not drawn), the Potency [1] is reported as “inactive”, the Potency [2] is reported as “inactive” and the Potency [3] is reported as “inactive”. For the same molecule, the Potency [4] was “inactive” and the Potency [5] was “inactive”.

In the case of `CCc1c(C)c(C#N)c2nc3ccccc3n2c1-n1nc(C)cc1C`, the activity change, negative = inhibition [6] is reported as -8.93% [at 17.2 µM], the activity change, negative = inhibition [7] is reported as -9.34% [at 17.2 µM] and the outcome [8] is reported as “inactive”. For the same molecule, the Potency [9] was greater than 20.6 µM, the Potency [1] was “inactive” and the Potency [2] was “inactive”. For the same molecule, the activation [3] was 5.42% [at 17.1 µM, percent relative to cAMP agonist control], the activity change, negative = inhibition [4] was 12.9% [at 30.8 µM] and the activation [5] was 30.6% [at 30.8 µM].

With `CS/C(Nc1cc(Cl)ccc1Cl)=C(/C#N)C(=O)c1ccco1` the Potency [1] was 67.5 µM (active), the Potency [2] was “inactive” and the Potency [3] was “inactive”. The Potency [4] was “inactive” and the Potency [5] was “inactive”.

With `COc1cc2c(cc1OC)C(COc1ccc(F)cc1)N(C(C)=O)CC2` (stereo not drawn) the Potency [1] was “inactive”, the Potency [2] was “inactive” and the Potency [3] was “inactive”. For the same molecule, the Potency [4] was “inactive” and the Potency [5] was “inactive”.

In the case of `Cc1cc(C)c(S(=O)(=O)c2ccc(F)cc2)c(C)c1`, the Potency [1] is reported as “inactive”, the Potency [2] is reported as “inactive” and the activation [3] is reported as 0% [at 17.1 µM, percent relative to cAMP agonist control]. It also gave an activity change, negative = inhibition [4] of -27.6% [at 30.8 µM] and an activation [5] of -0.628% [at 30.8 µM].

For `O=C1C=CC(=O)c2c(O)c(N3CCN(CCO)CC3)c(Cl)c(O)c21`, the Potency [1] was 37.9 µM (active), the Potency [2] was “inactive” and the Potency [3] was “inactive”. For the same molecule, the Potency [4] was “inactive” and the Potency [5] was “inactive”.

For `CCCN(CC1CC1)c1cc2c(c3c1ccn3C)C1CCC2C1` (stereo not drawn), the Potency [1] was “inactive”, the Potency [2] was “inactive” and the Potency [3] was “inactive”. The Potency [4] was “inactive” and the Potency [5] was “inactive”.

With `N#C/C(=C/c1ccc(N2CCCCC2)o1)C(=O)Nc1ccc(Cl)cc1` the Potency [1] was “inactive”, the Potency [2] was 17.8 µM (active) and the Potency [3] was 100 µM (active). The Potency [4] was “inactive” and the Potency [5] was 12.6 µM (active).

For `Cc1ccc(Cl)cc1N1CCN(C(=O)c2cccc3c(=O)c(C)c(-c4ccccc4)oc23)CC1`, the Potency [1] was “inactive”, the Potency [2] was “inactive” and the activation [3] was 13% [at 17.1 µM, percent relative to cAMP agonist control]. The activity change, negative = inhibition [4] was -10.3% [at 30.8 µM] and the activation [5] was 25.9% [at 30.8 µM].

With `O=c1cc2oc3cc(O)c(O)cc3c(-c3ccccc3[N+](=O)[O-])c-2cc1O` the Potency [1] was 10.7 µM (active), the Potency [2] was “inactive” and the Potency [3] was “inactive”. The Potency [5] was “inactive”.

In the case of `O=C1C=C(c2ccccc2)C(c2ccccc2)C1` (stereo not drawn), the Potency [1] is reported as “inactive”, the Potency [2] is reported as “inactive” and the Potency [3] is reported as “inactive”. For the same molecule, the Potency [5] was “inactive”.

For `CCOC(=O)/C(C#N)=C\c1ccc(N2CCN(C/C=C/c3ccccc3)CC2)cc1`, the Potency [10] was 20.6 µM (active), the Potency [1] was “inactive” and the Potency [2] was 79.4 µM (active). For the same molecule, the Potency [3] was 100 µM (active), the Potency [4] was “inactive” and the Potency [5] was 70.8 µM (active).
